This note sets out measurements from PubChem BioAssay (NCI).

Some test systems named below: NCI-H23 lung; NCI-H226 lung; NCI-H322M lung; HOP-62 NSCLC; NCI-H460 lung; HOP-92 NSCLC; NCI-H522 lung; A549/ATCC NSCLC; 786-0 renal; COLO 205 colon.
Common to all, as to assay: NCI-60 one-dose screen, 48 h (100 = growth as untreated, 0 = no growth, -100 = all killed)
What all share (settings): 10 µM unless noted

Compounds without any hit were thinned out: in the full panel of roughly 83,000, 20% have a hit.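 The endpoint reported here, percent growth, reads 100 for growth as untreated, 0 for no net growth and -100 for all cells dead.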 Values without a mark were called inactive. The source made the active and inactive calls. How the source made its calls: active means growth percent below 10; inactive means the rest.

For `CCCOC(=O)C1(O)CCCC1`, the growth was 106% with NCI-H23 lung; 92.9% in the test on NCI-H226 lung; 102% in the test on NCI-H322M lung; 109% in the test on HOP-62 NSCLC; 108% in the test on NCI-H460 lung; 89.8% in the test with HOP-92 NSCLC. Besides, the growth was 75% in the test with NCI-H522 lung, 105% in the test with A549/ATCC NSCLC, 105% in the test with 786-0 renal and 118% with COLO 205 colon.
Regarding `COc1cc(Cn2c(SCCC(=O)Nc3ccc(F)cc3)nc3ccccc3c2=O)cc(OC)c1OC`, the growth is 90.5% in the test with NCI-H23 lung; 79% in the test with NCI-H226 lung; 81.1% in the test with NCI-H322M lung; 82.7% in the test on HOP-62 NSCLC; 96.8% in the test on NCI-H460 lung; 55.1% with HOP-92 NSCLC. Moreover, the growth was 53.8% in the test with NCI-H522 lung, 83.5% in the test with A549/ATCC NSCLC, 90.5% with 786-0 renal and 95.8% with COLO 205 colon.
Take `Cc1cccc(NC(=O)c2sc3nc4c(cc3c2N)CCCC4)c1`: the growth was 65% in the test on NCI-H23 lung; 64.8% in the test with NCI-H226 lung; 37.2% in the test on NCI-H322M lung; 37.8% with HOP-62 NSCLC; 27.6% in the test with NCI-H460 lung; 56.5% in the test with HOP-92 NSCLC. For the same molecule, the growth was 24.5% with NCI-H522 lung, 31.5% in the test on A549/ATCC NSCLC, 59.8% with 786-0 renal and 26.9% in the test on COLO 205 colon.
On to `CCNC(=O)CCCCC(=O)c1c(C)[nH]c(/C=C2\N=C(c3ccc[nH]3)C=C2OC)c1C`, for which the growth in the test with NCI-H23 lung is 35%; with NCI-H226 lung, 65.7%; with NCI-H322M lung it was 37.9%; in the test on HOP-62 NSCLC, 42.7%; with NCI-H460 lung, -65.1% (active); in the test on HOP-92 NSCLC it was -71.6% (active). In addition, the growth in the test with NCI-H522 lung was -91.7% (active); with A549/ATCC NSCLC, 9.45% (active); in the test on 786-0 renal, -51.9% (active); in the test with COLO 205 colon, 1.23% (active).
Regarding `CN(C)c1ccc(-c2ccc(-c3ccc(C(=N)N)cn3)o2)cc1`, the growth was 20.9% in the test with NCI-H23 lung; 21.3% in the test on NCI-H226 lung; -0.109% (active) in the test with NCI-H322M lung; -69.8% (active) in the test on HOP-62 NSCLC; -86.8% (active) in the test on NCI-H460 lung; -61.2% (active) with HOP-92 NSCLC. Also, the growth is -72.9% (active) with NCI-H522 lung, -48.7% (active) with A549/ATCC NSCLC, -66.6% (active) with 786-0 renal and -93.7% (active) in the test with COLO 205 colon.
Take `O=C(O)C(Cc1ccccc1)N1C(=O)/C(=C/C(Cl)=C/c2ccc([N+](=O)[O-])cc2)SC1=S` (stereo not given): the growth with NCI-H23 lung is 16.1%; with NCI-H226 lung, 71.2%; with NCI-H322M lung it was 70.9%; in the test with HOP-62 NSCLC, 47.7%; with NCI-H460 lung it was 50.1%; with HOP-92 NSCLC, 20%. For the same molecule, the growth in the test with NCI-H522 lung is 0.83% (active); in the test with A549/ATCC NSCLC, 81.2%; with 786-0 renal, -31.6% (active); with COLO 205 colon, 17.4%.
`Cc1ccc(-c2csc3nc(C)c(CCCl)c(=O)n23)cc1`: the growth was 87.5% in the test on NCI-H23 lung; 78.6% with NCI-H226 lung; 98.5% in the test on NCI-H322M lung; 87.8% in the test on HOP-62 NSCLC; 99.5% in the test on NCI-H460 lung; 80.8% with HOP-92 NSCLC. For the same molecule, the growth in the test with NCI-H522 lung was 88.8%; with A549/ATCC NSCLC it was 98%; in the test with 786-0 renal, 104%; in the test with COLO 205 colon it was 119%.
Regarding `CCOC(=O)CC/C(C)=N\Nc1ccc([N+](=O)[O-])cc1`, the growth in the test with NCI-H23 lung is 99.5%; in the test with NCI-H226 lung, 67.9%; in the test on NCI-H322M lung, 77.3%; in the test with HOP-62 NSCLC it was 63.2%; in the test with NCI-H460 lung, 27.1%; in the test with HOP-92 NSCLC it was 89.8%. For the same molecule, the growth was 38.8% in the test with NCI-H522 lung, 24.4% with A549/ATCC NSCLC, 72.9% in the test with 786-0 renal and 34.7% in the test on COLO 205 colon.
`CCOP(=O)(CCN1CCN(CCCCCOc2cc3c(cc2OC)C(=O)N2CCC[C@H]2C=N3)CC1)OCC`: the growth in the test on NCI-H23 lung was 104%; in the test with NCI-H226 lung it was 114%; with NCI-H322M lung, 140%; in the test with HOP-62 NSCLC, 109%; in the test on NCI-H460 lung, 75.5%; with HOP-92 NSCLC it was -47.9% (active). In addition, the growth is 62.7% with NCI-H522 lung, 93.9% with A549/ATCC NSCLC, 99.1% in the test on 786-0 renal and 71.4% in the test on COLO 205 colon.
As for `COc1cccc2nc(Nc3ccc(NC(=O)c4ccc5ncccc5c4)cc3)ccc12`, the growth in the test on NCI-H23 lung is 92.8%; with NCI-H226 lung, 97.5%; with NCI-H322M lung, 81.4%; in the test with HOP-62 NSCLC, 91.9%; in the test on NCI-H460 lung, 84.8%; in the test with HOP-92 NSCLC, 111%. Moreover, the growth is 99.9% in the test with NCI-H522 lung, 78.1% in the test with A549/ATCC NSCLC, 42.7% in the test with 786-0 renal and 103% with COLO 205 colon.
Consider `C[N+](C)(C)c1ccc(CC2c3ccccc3-c3ccccc32)cc1`, for which the growth with NCI-H23 lung is 78.5%; in the test with NCI-H226 lung, 82.2%; in the test with NCI-H322M lung, 87.8%; with HOP-62 NSCLC, 38.9%; with NCI-H460 lung it was 87.3%; in the test with HOP-92 NSCLC, 28.8%. Moreover, the growth in the test with NCI-H522 lung was 59.9%; with A549/ATCC NSCLC, 62%; in the test on 786-0 renal, 73.9%; in the test on COLO 205 colon it was 59.8%.
On to `c1ccc([P+](CCC[P+](c2ccccc2)(c2ccccc2)c2ccccc2)(c2ccccc2)c2ccccc2)cc1`, for which the growth was 89% in the test with NCI-H23 lung; 101% with NCI-H226 lung; 79.5% in the test with NCI-H322M lung; 75.3% with HOP-62 NSCLC; 77.6% with NCI-H460 lung; 20.1% in the test on HOP-92 NSCLC. Moreover, the growth was 43.1% in the test on NCI-H522 lung, 86.9% in the test with A549/ATCC NSCLC, 92.5% with 786-0 renal and 45.4% in the test on COLO 205 colon.
For the molecule `CCn1cc(C(=O)O)c(=O)c2cc(F)c(N3CCN(S(=O)(=O)c4cccc5ccccc45)CC3)cc21`, the growth in the test with NCI-H23 lung was 0.0593% (active); with NCI-H226 lung it was 21.9%; in the test on NCI-H322M lung, -14.5% (active); in the test on HOP-62 NSCLC it was 15.1%; with NCI-H460 lung, 8.04% (active); in the test with HOP-92 NSCLC it was -8.49% (active). Further, the growth is -33.9% (active) in the test with NCI-H522 lung, 3.78% (active) in the test with A549/ATCC NSCLC, 24.3% in the test on 786-0 renal and -87.6% (active) in the test on COLO 205 colon.
